Results on 8 compounds are retold here after PubChem BioAssay (NCI).

Test systems include NCI-H23 lung; NCI-H226 lung; NCI-H322M lung; HOP-62 NSCLC; NCI-H460 lung; HOP-92 NSCLC; NCI-H522 lung; A549/ATCC NSCLC; 786-0 renal; COLO 205 colon; DU-145 prostate; K-562 leukemia; MALME-3M melanoma; MDA-MB-231 breast; RXF 393 renal; SF-268 CNS; SF-295 CNS; SF-539 CNS; UACC-257 melanoma; M14 melanoma.
Common to all, as to assay: NCI-60 one-dose screen, 48 h (100 = growth as untreated, 0 = no growth, -100 = all killed)
Settings in all cases: 10 µM unless noted

Compounds without any hit were thinned out: in the full panel of roughly 83,000, 20% have a hit.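 A percent growth of 40 corresponds to 60% growth inhibition; 0 means no net growth; -100 means all cells died. Active threshold: below 10.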 Unmarked numbers belong to inactive results. The source made the active and inactive calls.

With `Cc1cc(Nc2cc(N3CCN(C)CC3)nc(Sc3ccc(NC(=O)C4CC4)cc3)n2)n[nH]1`, the growth in the assay on NCI-H23 lung was 38.2%; in the assay on NCI-H226 lung it was 36.3%; with NCI-H322M lung it was 58.8%; with HOP-62 NSCLC, 18.4%; in the assay with NCI-H460 lung, 14.1%; in the assay on HOP-92 NSCLC, 12.1%. Besides, the growth with NCI-H522 lung was 24.1%; in the assay on A549/ATCC NSCLC, 20.6%; in the assay with 786-0 renal, 48.4%; in the assay on COLO 205 colon, -29.3% (active); with DU-145 prostate, 55.7%; in the assay with K-562 leukemia it was 8.47% (active). Also, the growth with MALME-3M melanoma was 29.3%; in the assay on MDA-MB-231 breast, 37.1%; in the assay with RXF 393 renal it was -18.7% (active); in the assay on SF-268 CNS it was 48.6%; in the assay on SF-295 CNS, 32.7%; in the assay with SF-539 CNS, 9.92% (active). For the same compound, the values for the growth in the assay with UACC-257 melanoma and with M14 melanoma were 18.1% and 22.3%, respectively.

In the case of `CN1CC[C@H](c2c(O)cc(O)c3c(=O)cc(-c4ccccc4Cl)oc23)[C@H](O)C1`, the growth was -17.3% (active) in the assay on NCI-H23 lung; 3.69% (active) with NCI-H226 lung; -5.32% (active) in the assay on NCI-H322M lung; -17.2% (active) with HOP-62 NSCLC; 3.22% (active) in the assay on NCI-H460 lung; -6.87% (active) in the assay on HOP-92 NSCLC. The growth in the assay with NCI-H522 lung is -23.9% (active); with A549/ATCC NSCLC, 5.9% (active); with 786-0 renal, 7.41% (active); in the assay with COLO 205 colon it was -55% (active); in the assay on DU-145 prostate, 9.08% (active); with K-562 leukemia, 6.14% (active). The growth in the assay on MALME-3M melanoma was -45.3% (active); in the assay with MDA-MB-231 breast it was 1.35% (active); in the assay on RXF 393 renal it was -65.5% (active); in the assay on SF-268 CNS, 4.21% (active); in the assay on SF-295 CNS, 8.48% (active); in the assay on SF-539 CNS, -28% (active). Further, the growth with UACC-257 melanoma was -23.8% (active); in the assay on M14 melanoma, -50.1% (active).

Turning to `C[C@@H](Oc1cc(-c2cnn(C3CCNCC3)c2)cnc1N)c1c(Cl)ccc(F)c1Cl`, the growth in the assay on NCI-H23 lung was -10.4% (active); in the assay with NCI-H226 lung, -11.6% (active); with NCI-H322M lung, 15.2%; in the assay with HOP-62 NSCLC it was -34.8% (active); in the assay on NCI-H460 lung, -64.4% (active); in the assay with HOP-92 NSCLC it was -51.9% (active). The growth in the assay on NCI-H522 lung was -74.8% (active); in the assay with A549/ATCC NSCLC it was -40.9% (active); with 786-0 renal, -74.7% (active); in the assay with COLO 205 colon, -78.5% (active); in the assay with DU-145 prostate, -0.0589% (active); in the assay with K-562 leukemia it was -38.7% (active). Besides, the growth in the assay on MALME-3M melanoma was -88.2% (active); in the assay on MDA-MB-231 breast, -58.6% (active); in the assay with RXF 393 renal it was -87.3% (active); with SF-268 CNS, 1.66% (active); in the assay with SF-295 CNS, -72.1% (active); with SF-539 CNS, -95.5% (active). The growth in the assay with UACC-257 melanoma is -83.3% (active); with M14 melanoma, -77.2% (active).

Turning to `CC(C)Nc1cc(-c2c[nH]c(C(=O)N[C@H](CO)c3cccc(Cl)c3)c2)c(Cl)cn1`, the growth in the assay with NCI-H23 lung was 19.9%; in the assay on NCI-H226 lung, 38%; in the assay on NCI-H322M lung, 17.5%; in the assay on HOP-62 NSCLC it was 28.6%; in the assay on NCI-H460 lung, 25.2%; in the assay with HOP-92 NSCLC it was -18.5% (active). In addition, the growth was 22.2% in the assay with NCI-H522 lung; 14.8% in the assay with A549/ATCC NSCLC; 42.4% in the assay with 786-0 renal; -19.2% (active) with COLO 205 colon; 57.4% in the assay with DU-145 prostate; 19.8% in the assay with K-562 leukemia. Also, the growth with MALME-3M melanoma is 9.08% (active); in the assay on MDA-MB-231 breast, 20.1%; with RXF 393 renal, 2.5% (active); in the assay with SF-268 CNS, 59.6%; with SF-295 CNS it was 45.6%; in the assay on SF-539 CNS, 45.2%. Moreover, the growth was -9.52% (active) in the assay on UACC-257 melanoma and 3.28% (active) in the assay with M14 melanoma.

`O=C(NOCCO)c1ccc2cncn2c1Nc1ccc(I)cc1F`: the growth was 18.8% with NCI-H23 lung; 56.7% in the assay with NCI-H226 lung; 24.1% in the assay on NCI-H322M lung; 35.7% with HOP-62 NSCLC; 74.7% with NCI-H460 lung; -19.6% (active) in the assay on HOP-92 NSCLC. Also, the growth with NCI-H522 lung was 60.4%; in the assay on A549/ATCC NSCLC it was 25.4%; in the assay on 786-0 renal, 81.6%; with COLO 205 colon it was 6.84% (active); in the assay on DU-145 prostate, 64.6%; in the assay on K-562 leukemia it was 38.2%. For the same compound, the growth was 1.32% (active) with MALME-3M melanoma; 31.6% in the assay on MDA-MB-231 breast; -6.5% (active) with RXF 393 renal; 74.5% in the assay with SF-268 CNS; 91.9% in the assay with SF-295 CNS; 66.2% with SF-539 CNS. Moreover, the growth in the assay on UACC-257 melanoma is -20.7% (active); in the assay with M14 melanoma, 5.3% (active).

Regarding `Nc1nc(Nc2ccccc2)c(C=Nc2ccccc2)c(=O)[nH]1`, the growth in the assay with NCI-H23 lung is 88.5%; in the assay on NCI-H226 lung it was 86.5%; in the assay on NCI-H322M lung, 93.3%; in the assay with HOP-62 NSCLC, 73.7%; in the assay with NCI-H460 lung it was 102%; with HOP-92 NSCLC it was 66.8%. Further, the growth in the assay with NCI-H522 lung is 57.9%; in the assay on A549/ATCC NSCLC it was 89.6%; in the assay on 786-0 renal, 93.5%; in the assay on COLO 205 colon, 107%; with DU-145 prostate it was 103%; in the assay on K-562 leukemia it was 90.4%. The growth with MALME-3M melanoma was 103%; in the assay on MDA-MB-231 breast it was 104%; with RXF 393 renal, 91.7%; in the assay on SF-268 CNS it was 94%; in the assay on SF-295 CNS, 95.5%; with SF-539 CNS, 85.5%. The figures for the growth in the assay with UACC-257 melanoma and with M14 melanoma were 93.6% and 91.5%, respectively.

As to `CCn1c(-c2nonc2N)nc2c(C#CC(C)(C)O)ncc(OC[C@H]3CCCNC3)c21`, the growth in the assay on NCI-H23 lung was 78.7%; in the assay on NCI-H226 lung it was 113%; in the assay with NCI-H322M lung, 75.2%; with HOP-62 NSCLC, 73%; in the assay with NCI-H460 lung it was 56.6%; in the assay with HOP-92 NSCLC, 178%. The growth in the assay with NCI-H522 lung was 12.7%; in the assay with A549/ATCC NSCLC it was 87.8%; in the assay on 786-0 renal, 26.7%; in the assay on COLO 205 colon, 38.2%; in the assay on DU-145 prostate it was 64.4%; with K-562 leukemia, 38.8%. Also, the growth in the assay on MALME-3M melanoma was 84.2%; in the assay on MDA-MB-231 breast, 84.2%; in the assay with RXF 393 renal it was 5.93% (active); in the assay on SF-268 CNS it was 81%; in the assay on SF-295 CNS, 41.4%; in the assay on SF-539 CNS it was 27.1%. Further, the growth is 130% with UACC-257 melanoma and 71% with M14 melanoma.

Regarding `Cc1ccccc1N1C(c2ccccc2)=NNC12C=CC(=O)C=C2Cl` (stereo not given), the growth in the assay on NCI-H23 lung is 98.1%; with NCI-H226 lung it was 115%; in the assay on NCI-H322M lung, 95.4%; with HOP-62 NSCLC it was 98.3%; in the assay with NCI-H460 lung, 115%; in the assay on HOP-92 NSCLC, 114%. Further, the growth in the assay on NCI-H522 lung was 95.2%; in the assay on A549/ATCC NSCLC it was 75.5%; in the assay with 786-0 renal, 106%; with COLO 205 colon it was 99.3%; in the assay with DU-145 prostate it was 110%; with K-562 leukemia, 96.4%. For the same compound, the growth is 98.6% with MALME-3M melanoma; 111% in the assay with MDA-MB-231 breast; 132% in the assay on RXF 393 renal; 99.1% with SF-268 CNS; 108% in the assay on SF-295 CNS; 93.4% with SF-539 CNS. Besides, the growth with UACC-257 melanoma is 81.1%; in the assay on M14 melanoma it was 105%.
